Results as given in PubChem BioAssay AID651650 (Sanford-Burnham Center for Chemical Genomics, 2012).

biological target: Neuropilin-1 (Homo sapiens) (UniProt O14786); experiment: blockers of CendR peptide binding to NRP-1 – biochemical, FP and AlphaScreen panel, dose response (AID 651650); details: NRP-1 b1b2 / RPARPAR peptide binding, FP or AlphaScreen; run 1, at 100 µM (top of the series)
Sequence (O14786 whole entry, looked up): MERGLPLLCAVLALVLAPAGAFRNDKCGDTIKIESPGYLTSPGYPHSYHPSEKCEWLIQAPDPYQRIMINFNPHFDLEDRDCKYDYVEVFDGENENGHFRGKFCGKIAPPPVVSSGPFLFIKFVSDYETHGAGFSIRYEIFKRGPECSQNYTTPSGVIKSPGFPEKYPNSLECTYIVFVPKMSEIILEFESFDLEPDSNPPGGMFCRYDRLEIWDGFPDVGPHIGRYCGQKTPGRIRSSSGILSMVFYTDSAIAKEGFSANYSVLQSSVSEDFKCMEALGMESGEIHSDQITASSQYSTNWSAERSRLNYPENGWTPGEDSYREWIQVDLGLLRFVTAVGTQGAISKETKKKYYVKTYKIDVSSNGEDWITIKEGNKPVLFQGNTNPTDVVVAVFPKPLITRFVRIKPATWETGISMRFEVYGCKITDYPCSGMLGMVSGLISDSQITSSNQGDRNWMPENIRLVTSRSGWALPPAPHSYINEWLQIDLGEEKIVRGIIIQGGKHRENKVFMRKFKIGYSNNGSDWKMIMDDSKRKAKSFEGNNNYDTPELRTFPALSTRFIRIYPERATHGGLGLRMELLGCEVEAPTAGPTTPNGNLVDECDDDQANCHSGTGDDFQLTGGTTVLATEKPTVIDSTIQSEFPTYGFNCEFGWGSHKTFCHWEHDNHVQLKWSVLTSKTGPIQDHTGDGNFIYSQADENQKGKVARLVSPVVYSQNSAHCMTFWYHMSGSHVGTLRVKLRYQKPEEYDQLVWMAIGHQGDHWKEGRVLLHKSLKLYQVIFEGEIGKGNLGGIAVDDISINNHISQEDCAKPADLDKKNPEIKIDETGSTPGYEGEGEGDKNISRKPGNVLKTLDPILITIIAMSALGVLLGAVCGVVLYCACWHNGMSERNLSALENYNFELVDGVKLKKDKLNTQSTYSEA

Structure (SMILES) | inhibition
Cc1cc(NC(=O)CCC(=O)NNC(=O)c2ccc(C(C)(C)C)cc2)no1 | 102%
CCCCn1nnnc1C(c1cc2ccccc2o1)N(C)Cc1ccc(Cl)c(Cl)c1 (centres undefined) | 104%
Cc1ccc(CN(CC(=O)NC2CCCCC2)C(=O)c2csnn2)cc1 | 30.2%
O=C(OCn1nnc2ccccc2c1=O)c1ccc(Br)o1 | 25.4%
COCc1cccc(-c2csc(C(C)(O)c3ccccc3)n2)c1 (centres undefined) | 25.6%
Cc1ccsc1C(=O)N1CCCC(CO)(Cc2ccccc2F)C1 (centres undefined) | 17.8%
CC(C)NC(=O)c1c(CSc2ccccc2)noc1C(=O)NCc1ccccc1 | 49%
COc1ccccc1COc1ccc2c(C)c(CC(=O)O)c(=O)oc2c1C | 44.2%
COc1ccc(-c2[nH]ncc2CN(C)CCc2c(C)n[nH]c2C)c(F)c1 | -14.2%
CCOC(=O)C1=CCN(S(=O)(=O)c2ccccc2Br)C1c1ccccc1 (centres undefined) | 35.1%
Cc1ccc(NC(=O)c2ccc3c(c2)OCCO3)cc1S(=O)(=O)Nc1cccc(Cl)c1 | 4.91%
COC(=O)c1ccc(Cn2nnc3c(=O)[nH]c(C4CCCN(S(=O)(=O)c5cccc(Cl)c5)C4)nc32)cc1 (centres undefined) | 35.3%
CC(=O)Nc1ccc2nc3c(=O)n(C)c(=O)n(C)c3nc2c1 | 84.8%
C[C@@H]1CC=C[C@H]2[C@H]1C(=O)N(Cc1ccccc1)[C@H]2c1ccc(/C=C/c2ccccc2)cc1F | 48.3%
O=C(Cn1cccc1C(=O)c1ccccc1)NCCC1=CCCCC1 | 94.3%
CCn1cc(C(=O)N2CCN(C(=O)c3ccco3)CC2)c2cc(OC)c(OC)cc2c1=O | 77.9%
COc1ccccc1N1CCN(C2CCCN(C(=O)Cn3cccn3)C2)CC1 (centres undefined) | 38.2%
N=C1C(=O)OCC1c1cc(Cl)ccc1NC(=O)Nc1ccccc1 (centres undefined) | 47.4%
Oc1ccccc1-c1ccn[nH]1 | 32%
O=C(c1cccc(F)c1)N1CCN(c2ccc([N+](=O)[O-])c(N3CCCCC3)c2)CC1 | 33.3%

Structure (SMILES) | inhibition
O=C(O)C1CCN(C(=O)c2ccc(Cl)cc2)CC1 | 32%
NC(=O)C1=C[C@H](c2ccc(Br)cc2)C[C@H](OCc2ccc(CO)cc2)O1 | 36.9%
Cc1ccc(NC(=S)Nc2cccc3ccccc23)cc1 | 13.4%
O=C(COc1cc(Cl)c(Cl)cc1Cl)Nc1ccc([N+](=O)[O-])cc1Cl | 38.3%
CC(=O)Nc1ccc(Oc2cc(C#N)c(C#N)cc2N2CCOCC2)cc1 | 10.4%
CN(c1ccccc1)S(=O)(=O)c1cccc(NC(=O)CSc2nncn2C)c1 | 21.8%
CCN(Cc1ccncc1)C(=O)c1cc(COc2ccc(F)cc2F)on1 | 18.1%
CCOc1cc(C(=O)NCCN2CCOCC2)cc(OCC)c1OCC | 23.9%
Cc1nnc(NC(=O)c2ccccc2C(=O)O)s1 | 99.7%
c1ccc2c3n(nc2c1)CCCO3 | 27.6%
O=C(COC(=O)c1ccccn1)c1ccc([N+](=O)[O-])cc1 | 66.4%
CCOC(=O)C(NC(=O)CC(C)C)(Nc1sc(C)c(CC)c1C#N)C(F)(F)F (centres undefined) | -7.38%
OCC1OC(n2cnc3c(/C=C(\O)c4ccccc4)ncnc32)C(O)C1O (centres undefined) | 3.57%
Cc1cc(S(=O)(=O)NC2CCCCC2)ccc1OCC(=O)N1CCOCC1 | 97.6%
COc1ccc(OCC(=O)O/N=C(\N)Cc2ccc(Cl)cc2Cl)cc1 | 61.1%
Cc1cc(NC(=O)COC(=O)c2ccc(C)c(C)c2)no1 | 5.88%
O=C1CCN(Cc2ccccc2)S(=O)(=O)c2ccccc21 | 54%
Nc1ncnc2[nH]c(=S)[nH]c12 | -4.05%
COc1ccc(-c2csc(Nc3cccnc3)n2)cc1 | 47.6%
